According to the OligoGym collection:

target: SLC28A2; test: pooled miR-30 sensor sort-seq; sequence = guide strand; settings: shRNA
Note: reference of the scale not given here.

Sequence | sensor-assay potency score (higher = more potent)
TTGAACAATCTGGCGTGTGTTT | -0.953
TTGTTGTAGAATCCACAGCAGT | -1.13
TTGGACAGTCTGTCCACTCTAC | 0.142
TTCTTTTTCCATGAGCTCCAGC | -0.532
TTCCAGGACATTCCTCTCCTTC | -1.16
ATCTTCTTGAACAATCTGGCGT | -0.838
TCTTCTTGAACAATCTGGCGTG | -0.29
TTGGTGAAACTTGTGTTTGGGA | -0.24

target: SLC29A1; test: as above; settings: shRNA

Sequence | sensor-assay potency score (higher = more potent)
ATGATAACAGCACAGGCTGTGA | -1.06
AAATGATAACAGCACAGGCTGT | -0.935
AAGACCACAGTCAGGTAGCGGC | -0.976
TTTGTATCTGTCCTGAGGCTGG | -0.764
TAGGGTCATGACATTGTTGAAG | -0.605
TTGAAGATGGCACTGAGAGAGT | -0.713
ATGAAGAAGATGAACCAGGCAT | 0.328
TTTCTGATAGCTCCGAGCCACT | -1.47
TCGAAGACCACAGTCAGGTAGC | -0.552
TTGACCTCAACAGTCACGGCTG | 0.158
TTGCTAATGAGGTCCAACTTGG | -1.11
TTTGCTAATGAGGTCCAACTTG | -0.866
TAACGTTCCCAGGTGCTGCTGC | 0.232
TCAAGAAACAGGACACAGGAAT | -0.724
ATATTGAAAGTCAAGAAACAGG | -1.17
TTGAGCTGCTGGTAGTAGCGGT | 0.0578
TTCAAGCTTGAGCTGCTGGTAG | 0.0487
TGAATTAATGAGCACGATCTTG | -0.995
TCCTTTGCTAATGAGGTCCAAC | -1.65
TGAAACTCCAGATTCCTCTTTG | -0.131
AATGTTGCACAGCAGCAGCAGT | -1.2
TTGTGAAATACTGAGTGGCCGT | -0.907
TTGCACAGCAGCAGCAGTGGCA | -0.846

target: SLC29A3; test: as above; settings: shRNA

Sequence | sensor-assay potency score (higher = more potent)
TTGCATCTCGCTGTCAGCTGGA | 0.563
TTGAACTGTGCTGAAAGTCGTC | 0.651
TTGAACATCCAGTACTCCTTGG | -0.255
TTACAGAGCACGAAGAGGGGGA | 0.172
TATGACTGGAATATCTGCCTTG | 0.374
TTGCTTGCATCTCGCTGTCAGC | -1.44
TTTGTAATAACTCTAGGGCGAA | -1.16
TTTGCTTGCATCTCGCTGTCAG | 0.244
TTGCGGAGTTTGAACATCCAGT | -0.979
